# The campaign covered roughly 360,000 compounds. About 2,600 (0.72%) were called active. The full list was thinned out, with actives kept by preference. Values without a mark were called inactive.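 The calls were made as follows: active = inhibition of the luminescence signal of 40% or more relative to plate controls, in a single-dose primary screen at 18.75 µM; inactive = the rest.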
# Test: HIF-2a reporter inhibitors, primary screen, luminescence, 786-0 RCC cells (AID 624352)
# Conditions: 786-0 RCC cells HIF-2a reporter, luciferase luminescence, overnight; at 18.8 µM; stronger effect = higher value
row,SMILES,inhibition
1,C=CCn1c(SCC(=O)NC(=O)Cc2ccccc2)nc2ccccc2c1=O,15.8%
2,O=C1Nc2cc(C(=O)N3CCC(N4CCCCC4)CC3)ccc2S/C1=C\c1ccccc1,-25.5%
3,CCSc1sc(CC)cc1C=O,18.8%
4,CC(NC(=O)C(=O)NN=C1CCC(C(C)(C)C)CC1)c1ccccc1 (stereo unspecified),13.2%
5,Cc1ccc(OCC(=O)c2cc(C)n(Cc3ccco3)c2C)c([N+](=O)[O-])n1,48.1% (active)
6,COc1ccc(-c2nc(-c3ccccc3)no2)c(OC)c1,58.9% (active)
7,O=C(COc1cccc(F)c1)Oc1ccc(C(=O)c2ccccc2)cc1,-3.52%
8,CC1=NC2(CCCc3c2no[n+]3[O-])N(O)C1(C)C (stereo unspecified),-5.63%
9,CC(=O)NC1=NN(C(C)=O)C(C)(c2ccc(Cl)s2)S1 (stereo unspecified),14.9%
10,Cc1cc(CNC(=O)C2CCC(=O)N(CCc3ccc(Cl)cc3)C2)no1 (stereo unspecified),-9.67%
11,COc1cc(SC)ccc1C(=O)Nc1nc(C)cs1,77.6% (active)
12,CCC/C(O)=C1\C(=O)CC(C)(C)CC1=Nc1ccccc1OC,10%
13,Cc1csc(NC(=O)CSc2ccc(-c3ccc(F)cc3)nn2)n1,-4.55%
14,Cc1ccc(OCC(=O)NC(C)c2ccccc2)c([N+](=O)[O-])n1 (stereo unspecified),17.9%
15,COc1cc(C(=O)OCC(=O)NC(C)CCc2ccccc2)cc(OC)c1OC (stereo unspecified),26.2%
16,Cc1cccc(OCCC(=O)Nc2cc(S(=O)(=O)N3CCCCC3)ccc2N2CCOCC2)c1,-42.8%
17,CC(C)(C)CC(=O)Nc1nc(C(N)Cc2ccc(C(F)(F)F)cc2)cs1 (stereo unspecified),11.1%
18,Cc1cc(C)n(C(=O)CCNC(=O)c2ccccc2Cl)n1,5.47%
19,COc1ccc(-c2nc3c(s2)CCc2onc(-c4ccc(OC)cc4)c2-3)cc1,-8.84%
20,Cc1ccc2c(c1)N(CC(=O)N1CCOCC1)C(=O)CO2,7.44%
21,O=c1c2ccccc2cnn1Cc1n[nH]c(=S)n1-c1ccccc1F,13.1%
22,O=C(OC1CCOC1=O)c1cccc(S(=O)(=O)Nc2ccc(F)cc2)c1 (stereo unspecified),14.8%
23,O=C(c1ccccc1)c1cccn1CC(=O)N1CCN(c2ccc(F)cc2)CC1,12.9%

row,SMILES,inhibition
1,Cc1ccc(NC(=O)CCCNC(=O)c2ccc(Cl)cc2)cc1S(=O)(=O)N1CCOCC1,5.62%
2,CN(C)CCNC(=O)c1cccc(-c2cnc3c(NC=O)cc(-c4cccc(C(F)(F)F)c4)cn23)c1,79.2% (active)
3,CCOC(=O)/C(=C\c1ccc([N+](=O)[O-])cc1)C(=O)c1cc(C(C)=O)c(Nc2ccccc2)s1,8.67%
4,CC1(C)OC(=O)C2=C(C[C@@H](C3CCCC3)O[C@@H]2c2ccc(Cl)cc2)O1,8.87%
5,CC(C)=CCN1CCN(CCCc2ccccc2)CC1CCO (stereo unspecified),16.8%
6,Cc1ccc(-c2nn(C(C)(C)C)c3ncnc(N)c23)cc1,71.5% (active)
7,O=C(CS(=O)(=O)Cc1ccccc1)Nc1cccnc1,-1.93%
8,COc1ccc(-c2oc3ncnc(NCCCO)c3c2-c2ccc(OC)cc2)cc1,40.9% (active)
9,Cc1ccc(N(Cc2ccccc2O)C(=O)c2ccccc2F)cc1,16.1%
10,COC(=O)CSc1nc2c(c(C3CC=CCC3)c1C#N)CCC2 (stereo unspecified),0.0766%
11,COc1ccccc1-c1nc(C(F)(F)F)c(OC)o1,4.93%
12,CCc1ccc(-c2cc(C)no2)cc1S(=O)(=O)NCCc1ccc(S(N)(=O)=O)cc1,9.29%
13,NC(N)=Nc1nc(-c2ccccc2)c2cc(Cl)ccc2n1,41.9% (active)
14,O=C(Nc1ccccc1C(=O)O)c1cc(S(=O)(=O)N2CCCCC2)cs1,-9.72%
15,Cc1c(Cl)cccc1NC(=O)CCC(=O)N/N=C/c1ccco1,6.46%
16,CN(C)CC(C)(C)CNC(=O)c1cc(Br)cc(Br)c1O,8.3%
17,Cc1ccc(C(=O)N2CC(=O)Nc3ccccc32)o1,14.2%
18,Cc1cc(O)ccc1-c1cc(C(=O)NCc2cc(C(F)(F)F)cc(C(F)(F)F)c2)[nH]n1,15.8%
19,Cc1cccc(-n2ncc(Cl)c(Cl)c2=O)c1,84.5% (active)
20,Cc1cc(Cl)c(S(=O)(=O)NCCC(=O)O)cc1OCC(N)=O,0.473%
21,O=C(NCc1cccs1)c1ccc(CS(=O)Cc2ccccc2Cl)o1 (stereo unspecified),-0.00949%
22,COc1cc(OC)c(NS(=O)(=O)c2cn(C)cn2)cc1Cl,6.21%
23,CN(CCc1ccccc1)C(=O)c1cccc(NC(=O)Cc2cccc(NC(=O)C3CCCN(C(=O)CCc4ccccc4)C3)c2)c1 (stereo unspecified),1.76%
